Hits are enriched below; roughly 3.3% of the tested compounds scored in any of these assays.
14-3-3 Bad PPI – inhibitors of 14-3-3 zeta/Bad binding, primary screen, biochemical, TR-FRET, bovine 14-3-3 zeta | TR-FRET 14-3-3zeta/Dy647-pBad peptide displacement, 1 h | AID 781, 2007 | 14-3-3 protein zeta/delta (Bos taurus), P63103 | inhibition, % at 21.7 µM | hit rate 0.71% among 220,000;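 active = inhibition above about 70%, limit read from the data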;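 also: 0% = full 14-3-3 plus peptide FRET controls and 100% = background without 14-3-3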
Mcl1-Noxa inh – Mcl-1/Noxa binding inhibitors, primary screen, biochemical, TR-FRET, 1536-well; Induced myeloid leukemia cell differentiation protein Mcl-1 (Homo sapiens), Q07820; TR-FRET Mcl-1/Noxa peptide binding, 2 h; inhibition, % at 21.7 µM; hit rate 1.5% among 220,000;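 active = compounds that cut the protein-peptide binding signal by more than 50% relative to plate controls in a single-dose test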;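 also: His-tagged Mcl-1 with rhodamine Noxa BH3 peptide and terbium anti-His antibody; 0% = Mcl-1 plus Noxa peptide wells and 100% = peptide-only wells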
eIF4E 4G PPI – eIF4E–eIF4G protein interaction inhibitors, primary screen, biochemical, uHTS, TR-FRET, eIF4GI fragment | inhibition, % at 21.7 µM | AID 782, 2007 | Eukaryotic translation initiation factor 4E (Mus musculus) + Eukaryotic translation … | hit rate 0.37% among 220,000 | TR-FRET eIF4E-eIF4GI(517-606) binding, 2 h;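 also: 0% = full FRET control wells and 100% = background wells lacking eIF4GI fragment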
Mcl-1 Bim block – inhibitors of Bim peptide binding to Mcl-1, primary screen, biochemical, bead-based flow cytometry, multiplex; Induced myeloid leukemia cell differentiation protein Mcl-1 (Homo sapiens), Q07820; Bim peptide-Mcl-1 binding; inhibition, % at 10 µM; hit rate 0.1% among 190,000; in the data active = inhibition above about 40%;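 also: 0% = no compound tracer wells and 100% = peptide blocker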
p47phox inh – p47phox/p22phox peptide binding inhibitors, primary screen, biochemical, uHTS, NADPH oxidase regulatory subunit; Neutrophil cytosol factor 1 (Homo sapiens), P14598; fluorescence polarization, 2 h; inhibition, % at 24.7 µM; hit rate 0.53% among 220,000; AID 1274, 2008;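 also: 0% = p47phox with labelled peptide and 100% = labelled peptide alone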
Mcl1-Bid inh – Mcl-1/Bid binding inhibitors, primary screen, biochemical, TR-FRET, 1536-well; Induced myeloid leukemia cell differentiation protein Mcl-1 (Homo sapiens), Q07820; TR-FRET Mcl-1/Bid-Dy647 peptide binding; inhibition, % at 21.7 µM; hit rate 0.97% among 220,000;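 active = compounds that cut the binding signal by more than half at the single screening dose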;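 also: His-tagged Mcl-1 with europium anti-His antibody binding Bid BH3 peptide; 0% = Mcl-1 plus peptide wells and 100% = peptide-only wells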
The depositor's hits bear a star; x = no result shown; [ ] = remark or other dose.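 The calls were made as follows, unless noted: active = inhibition above about 30% (limit read from the data); inactive = the rest.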

SMILES | 14-3-3 Bad PPI | Mcl1-Noxa inh | eIF4E 4G PPI | Mcl-1 Bim block | p47phox inh | Mcl1-Bid inh
COc1ccc(-n2c(C)nc(N)c2C(=O)c2ccccc2)cc1 | -6 | 15 | 0 | x | -7 | -114
CC(C)n1c(O)c(/C=C2\C=NN=C2c2ccccc2)sc1=S | -5 | 66* | -4 | x | -3 | -10
O=C(O)c1ccccc1Nc1ccnc(Cl)n1 | -4 | 12 | 74* | x | -5 | -40
CC(C)CC(NC(=O)C(CO)NC(=O)C1CCC(=O)N1)C(N)=O (centres undefined) | -7 | -9 | -3 | -3 | -3 | -15
Cc1ccc(C)c(NS(=O)(=O)c2c(C)ccc3nsnc23)c1 | -7 | 4 | -2 | 1 | -13 | 7
CCS(=O)(=O)N1CCN(c2ccc([N+](=O)[O-])c(NCC3CCCO3)c2)CC1 (centres undefined) | 9 | 3 | 3 | -2 | 6 | -10
COc1cc2c(cc1OC)C(C(=O)N1CCCCC1)C(c1ccccc1F)N(C)C2=O (centres undefined) | 28 | 21 | -2 | -2 | -2 | -4
COc1ccc(Cn2c(SCc3cc(C)ccc3C)nc3cc(OC)c(OC)cc3c2=N)cc1 | -2 | 19 | -65 | -6 | 66* | 5
CCC(=O)NC(c1ccc(OC)cc1)c1c(O)ccc2ccccc12 (centres undefined) | -18 | 5 | 2 | 0 | -4 | -8
COc1cc(-c2[nH]ncc2CN2CCN(Cc3cccs3)CC2)cc(OC)c1OC | -2 | 7 | 90* | -3 | -9 | -30
O=C(Nc1cccnc1)c1cccc(-c2cc3ccccc3oc2=O)c1 | 78* | 28 | 7 | -1 | 1 | 57*
COc1ccccc1OCCCCN1CCN(c2ccccc2OC)CC1 | 81* | -4 | 5 | -3 | 1 | 13
O=C(COc1ccccc1Cl)c1ccc[nH]1 | 35 | 50 | 33* | 1 | -8 | -5
Cc1ccc(/C=C/C(=O)Nc2ccc(S(=O)(=O)Nc3ncccn3)cc2)cc1 | 4 | -8 | -2 | 1 | -3 | -8
COc1ccc(CNc2ncnc3c2[nH]c2cc(OC)c(OC)cc23)cc1 | -6 | 52* | 4 | x | -61 | -17
CC(/C=N/NC(=O)c1cc(-c2cccn2C)n[nH]1)=C\c1ccccc1 | 95* | 8 | 5 | x | -6 | -23
C=CCN1C(=O)/C(=C/c2ccsc2)SC1=S | -8 | 17 | 4 | 64* | 14 | 1
O=C1/C(=C\c2ccco2)NC(=S)N1c1ccccc1 | 1 | 58* | 3 | 3 | -18 | -31
COc1ccc(OCc2nnc(SCC(=O)c3c(N)n(C)c(=O)n(C)c3=O)n2-c2ccccc2F)cc1 | -2 | 8 | -1 | -2 | -7 | -21
CCOC(=O)c1cn(CC)c2ccc(S(=O)(=O)N3CCC(C)CC3)cc2c1=O | 1 | 43 | 8 | -2 | -11 | 19
O=C1CCCC2(O)C1C(c1cccc(Br)c1)NC(=O)N2Cc1ccccc1 (centres undefined) | 7 | -2 | -1 | 41* | 1 | -35
Cc1cccc(Oc2coc3cc(OC(=O)c4cncc(Br)c4)ccc3c2=O)c1 | 1 | 15 | 0 | -1 | 87* | -6
N#Cc1cccc(NC(=O)CSc2ccc3c4c(cccc24)C(=O)c2ccccc2-3)c1 | 52 | 22 | 4 | -1 | 40* | 74*
COc1cc(NC2c3ccccc3C(=O)N2Cc2ccc3c(c2)OCO3)cc(OC)c1 (centres undefined) | 1 | 17 | 0 | x | -1 | -19
CN(CCOC(=O)/C=C/c1ccccc1)C(C)(C)C | -16 | 5 | 1 | -2 | 5 | 5
O=C(N/N=C\c1c(O)ccc2ccccc12)c1ccc(Cn2cccn2)o1 | -18 | 51* | 2 | 0 | -14 | -70
Cn1c(SCC(=O)O)nnc1-c1ccc2ncccc2c1 | -8 | -8 | -4 | x | -10 | -7
O=C(Nc1cccc2ccccc12)c1ccc(Br)o1 | -6 | -11 | 47* | 3 | -11 | -29
COc1ccc(Cn2c(-c3ccc(Br)cc3)c[n+]3ccccc23)cc1 | -4 | 6 | 2 | -14 | 3 | -4
CS(=O)(=O)Nc1nc2n(n1)C(c1ccccc1)CC(c1ccccc1)N2 (centres undefined) | -4 | -19 | 2 | x | -5 | -20

High-throughput results (PubChem BioAssay)
